Experimental data published in PubChem BioAssay (NCATS).
Records with an inconclusive call do not appear. Calls of active or inactive are those of the source. The call rests on the fitted dose curve; in most records, active means well fitted inhibition curve with a large enough effect; inconclusive means small, poorly fitted or top-dose-only effect; inactive means no such curve, though single readings can be large or run the other way.

experiment: qHTS Screen of the MIPE 4.0 Collection Against Ewings Sarcoma (EW8) (AID 1259255); conditions: EW8 Ewing sarcoma viability, CellTiter-Glo, 48 h; series mostly up to 45.8 µM; further: nearly all actives have a fitted effect of over 35% in size
Excerpt: There is a large unmet medical need for treatments for Ewing sarcoma, a pediatric sarcoma. We sought to identify compounds that inhibited Ewing sarcoma cells in vitro with the goal to then test promising drugs in two drug combinations in vitro to look for synergistic drug combinations. Promising combinations would then proceed to additional validation, including in vivo testing.
Using the NCATS developed oncology compound library called the Mechanism of Interrogation Plate (MIPE), four Ewing sarcoma cell lines were evaluated (TC32, TC71, RDES, EW8). Compounds, in a 12-point titration series, were incubated with cells for 48 hours and the read out was cell viability (CellTiter-Glo from Promega). These initial experiments were used to select appropriate concentrations of each single agent for subsequent two-drug matrix combinations such that the concentrations in the matrices would span both activity and non-activity.
Cells, in the log phase of growth, were seeded in 5 uL of RPMI plus 5% FBS, […] L-glutamine, 100 U/ml penicillin and 100 ug/ml streptomycin into 1536-well solid-bottom white tissue culture treated Greiner Bio One Plates (789173-F) using a MultiDrop Combi (Thermofisher Scientific) dispenser and a small sterile cassette. One column was media alone to be used as a :"no cells" control. The plates were then covered with sterilized stainless steel gasketed lids from Kalypsys. After allowing cells to attach for 4 hours, 23 nL of test compound or control (negative control DMSO and positive control 9.2 uM Bortezomib-final) were added from a 1536-well polypropylene compound source plate to each well using a 1536 head pin tool from Kalypsys. Cells were then incubated for 48 hours at 37C, 95% relative humidity and 5% CO2. After 48 hours, plates were removed from the incubator and 3 uL of CellTiter-Glo (Promega) was added using an Aurora Flying Reagent Dispenser Bioraptor. Plates were incubated at room temperature for 10 minutes prior to reading the luminescence on the Viewlux (PerkinElmer). The relative luciferase units are used to calculate the percent activity using the activity of DMSO in the cells and no cells columns for normalization of no inhibition and full inhibition respectively.
Potency means the concentration at half of the fitted maximal effect.

| SMILES | Potency |
| --- | --- |
| CCNC(=O)Nc1ccc(Oc2ncnc(N)c2C=NOC)cc1Cl | 8.33 µM (active) |
| N#CC(c1ccnc(NCCc2cccnc2)n1)c1nc2ccccc2s1 (stereo not given) | 14.8 µM (active) |
| O=C(c1ccc(C(=O)N2CCC(N3CCCC3)CC2)c(Nc2ccccc2)c1)N1CCC(N2CCCC2)CC1 | 6.62 µM (active) |
| CN(C)N=Nc1nc[nH]c1C(N)=O | inactive |
| COc1cc2nccc(Oc3ccc(NC(=O)Nc4ccc(F)cc4F)c(F)c3)c2cc1OC | 16.6 µM (active) |
| CN(C)c1ccc(-c2nc3ncc(Cl)c(N4CCN(CC(=O)Nc5nccs5)CC4)c3[nH]2)cc1 | 16.6 µM (active) |
| CC(C)C[C@@H](C(=O)N[C@H](C(=O)OC1CCCC1)c1ccccc1)[C@H](O)C(=O)NO | 18.7 µM (active) |
| COc1ccc(Cn2ccc3ccc(C(=O)NO)cc32)cc1 | 14.8 µM (active) |
| CCC(=C(CC)c1ccc(O)cc1)c1ccc(O)cc1 | 26.4 µM (active) |
| c1ccc(-c2oc3ncnc(NC[C@@H]4CCCO4)c3c2-c2ccccc2)cc1 | 18.7 µM (active) |
| CCCCN(CCCC)CC(O)c1cc(Cl)cc2c1-c1ccc(Cl)cc1C2=Cc1ccc(Cl)cc1 (stereo not given) | inactive |
| O=C(Nc1ncc(SCCN2CCCC2)s1)[C@]1(c2ccc(S(=O)(=O)C3CC3)cc2)C[C@@H]1C1CCCCC1 | 13.2 µM (active) |
| NC(=O)c1noc([C@H](CCCC2CCCCC2)CC(=O)NO)n1 | 18.7 µM (active) |
| Cc1cnc(-c2cc(N3CCN(C(=O)CCS(C)(=O)=O)CC3)ncc2Cl)c(C)c1 | inactive |
| COc1nccc(-c2c(-c3ccc(F)cc3)ncn2C2CCC(O)CC2)n1 (stereo not given) | inactive |
| CCC(=O)N1CCN(c2ccc(-n3c(=O)ccc4cnc5ccc(-c6cnc7ccccc7c6)cc5c43)cc2C(F)(F)F)CC1 | 0.0332 µM (active) |
| CN1c2ccccc2C(=O)N2CCc3c([nH]c4ccccc34)C21 (stereo not given) | inactive |
| O=C(O)CCNc1cc(N2CCc3ccccc3CC2)nc(-c2ccccn2)n1 | inactive |
| COC(=O)N1CCN(Cc2cccc(NC(=O)Nc3ccc(C)nc3)c2F)CC1 | inactive |
| O=C(O)C1=NC(C(=O)O)CC(C=CN2c3cc(O)c(OC4OC(CO)C(O)C(O)C4O)cc3CC2C(=O)O)=C1 (stereo not given) | inactive |

| SMILES | Potency |
| --- | --- |
| CC(C)=CCCC(C)=CCCC(C)=CCCC(C)=CCCC(C)=CCCC(C)=CCCC(C)=CCCC(C)=CCCC(C)=CCO | inactive |
| N=C1SC(=Cc2ccc(-c3ccc4c(c3)C(=O)NC4=O)o2)C(=O)N1c1ccc(Br)cc1 | inactive |
| NC(=O)c1nnn(Cc2cc(Cl)c(C(=O)c3ccc(Cl)cc3)c(Cl)c2)c1N | 26.4 µM (active) |
| OC(c1cc(C(F)(F)F)nc2c(C(F)(F)F)cccc12)C1CCCCN1 (stereo not given) | 20.9 µM (active) |
| CC[C@H](C)C(=O)O[C@H]1C[C@H](O)C=C2C=C[C@H](C)[C@H](CC[C@@H](O)C[C@@H](O)CC(=O)O)[C@H]21 | inactive |
| C=C1[C@H](n2cnc3c(=O)[nH]c(N)nc32)C[C@H](O)[C@H]1CO | 13.2 µM (active) |
| COc1cc2c(cc1Cc1cccc(Cl)c1F)c(=O)c(C(=O)O)cn2[C@H](CO)C(C)C | 23.5 µM (active) |
| CN1[C@H]2CC[C@H]1CC(OC(=O)c1c[nH]c3ccccc13)C2 (stereo not given in full) | 4.18 µM (active) |
| CC[C@H](C=C[C@@H](C)[C@H]1CC[C@H]2[C@@H]3CC=C4C[C@@H](O)CC[C@]4(C)[C@@H]3CC[C@]12C)C(C)C | inactive |
| FC(F)(F)c1ccc(C=Cc2nc(COc3ccc(CCCCn4ccnn4)cc3)co2)cc1 | 0.743 µM (active) |
| N#CC(=C1Nc2ccccc2S1)c1ccnc(OCc2ccc(CN3CCOCC3)cc2)n1 | 5.26 µM (active) |
| COc1nc(C)cnc1NS(=O)(=O)c1cccnc1-c1ccc(-c2nnco2)cc1 | inactive |
| C[C@@H]1[C@H](C)CC[C@]2(C(=O)O)CC[C@]3(C)C(=CC[C@@H]4[C@@]5(C)CC[C@H](O)C(C)(C)[C@H]5CC[C@]43C)[C@@H]12 | 5.4 µM (active) |
| Cc1cn([C@@H]2C[C@@H](O)[C@H](CO)O2)c(=O)[nH]c1=O | inactive |
| C[C@]12CC[C@@H]3c4ccc(O)cc4CC[C@H]3[C@H]1[C@@H](O)[C@@H](O)[C@H]2O | inactive |
| CCCC1OC2C[C@@H]3[C@H]4CCC5=CC(=O)C=C[C@]5(C)[C@H]4C(O)C[C@]3(C)[C@]2(C(=O)CO)O1 (stereo not given in full) | 18.7 µM (active) |
| N#CC1(c2cccc(C(=O)Nc3cc(Oc4ccc5nc(NC(=O)C6CC6)sc5n4)ccc3F)c2Cl)CC1 | 20.9 µM (active) |
| CCC=CC[C@H]1C(=O)CC[C@@H]1CC(=O)OC | inactive |
| COc1cc(N2CCN(C)CC2)ccc1Nc1nc(N)c(C(=O)c2c(Cl)cccc2Cl)s1 | 16.6 µM (active) |
| CCN1C[C@H](C)n2c(c(O)c3c(=O)n(Cc4ccc(F)c(Cl)c4)nc(C(=O)NC)c32)C1=O | inactive |
